# Data taken from PubChem BioAssay (NCATS).
# Results filed as inconclusive are left out. Values without a mark were called inactive. Active and inactive are the calls of the source. The call rests on the fitted dose curve; in most records, active means well fitted curve in the direction sought with a large enough effect; inconclusive means small, poorly fitted or top-dose-only effect, or another doubt; inactive means no such curve, though single readings can be large; an effect the other way counts as inactive or inconclusive.
# Assay: Quantitative highthroughput screen to assess conditional lethalithy of P12 Ichikawa cells grown in RPMI1640 with untreated serum (RPMI+s) (AID 1963881);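 on viability: 100% = DMSO wells and 0% = empty wells without cells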
# Conditions: ATP luminescence, 48 h; Potency: viability; series mostly up to 45.8 µM; viability: at the top concentration
# How it was run: (§1)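 Each medium arm—HPLM with 10% dialyzed FBS, or RPMI1640 with 5 mM glucose and 10% untreated or dialyzed FBS—was screened against an 11-point, 3-fold compound titration for 48 h at 37 °C, with CellTiter-Glo luminescence as endpoint.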
# Further: nearly all actives have a fitted effect of over 35% in size.
# Potency means the concentration at half of the fitted maximal effect.
Structure (SMILES),viability,Potency
CCNC(=O)[C@H]1O[C@@H](n2cnc3c(N)nc(NCCc4ccc(CCC(=O)O)cc4)nc32)[C@H](O)[C@H]1O,101%,–
CC(C)(C)OC(=O)N[C@H]1CCCCCC=C[C@@H]2C[C@@]2(C(=O)NS(=O)(=O)C2CC2)NC(=O)[C@@H]2C[C@@H](OC(=O)N3Cc4cccc(F)c4C3)CN2C1=O,77.7%,–
Cc1nc(NC(=O)N2CCC[C@@H]2C(N)=O)sc1-c1ccnc(C(C)(C)C(F)(F)F)c1,–,3320 nM (active)
Cc1c(Cn2c(C)nc3c(C(=O)O)cc(N4CCOCC4)cc32)cccc1C(F)(F)F,90.9%,–
C=CC1=C(C(=O)O)N2C(=O)[C@@H](NC(=O)C(=NO)c3csc(N)n3)[C@H]2SC1,92.2%,–
O=c1c2ccccc2nc2n1CCc1c-2[nH]c2ccccc12,–,13200 nM (active)
O=C1Nc2ccc(I)cc2C1=Cc1cc(Br)c(O)c(Br)c1,86.7%,–
CN(N=O)C(=O)N[C@H]1C(O)OC(CO)[C@@H](O)[C@H]1O (stereo not given in full),99.8%,–
OCC(O)C(O)C(O)CO (stereo not given),104%,–
Cc1ccc(C2=Nc3ccc(Cl)cc3OC2)cc1,–,20900 nM (active)
Cc1cc(CS(=O)(=O)c2ccccc2)cc(OCc2ccc(CN3CCC[C@H]3CO)cc2)c1,–,1050 nM (active)
NC(=O)c1cccc(N)c1,95.6%,–
O=C(C=Cc1ccc(/C=C/C(=O)Nc2ccc(C3=NCCN3)cc2)cc1)Nc1ccc(C2=NCCN2)cc1,97.6%,–
CC(=O)[C@]1(O)Cc2c(O)c3c(c(O)c2[C@@H](O[C@H]2C[C@H](N)[C@@H](O)[C@H](C)O2)C1)C(=O)c1ccccc1C3=O,–,1480 nM (active)
COc1ccc(C(C)=O)c(O)c1,–,8330 nM (active)
N#CC(=C(O)c1ccc(Cl)cc1Cl)c1nc2cc(Cl)ccc2c(=O)[nH]1,96.2%,–
CC(C)c1nn(-c2c(Cl)cccc2Cl)c2nc(Cc3ccc(OCCO)cc3)[nH]c(=O)c12,–,148 nM (active)
OC(CN1CCN(c2cccc(Cl)c2)CC1)C(c1ccccc1)c1ccccc1 (stereo not given),–,935 nM (active)
Cc1ccc(Nc2cc(-c3cccc(N4C(=O)c5ccccc5C4=O)c3)ncn2)cc1NS(C)(=O)=O,81.6%,–
C=C1C[C@@]2(O)O[C@@]3(C[C@H]2C(C)C)[C@H](C)CC[C@H]13,105%,–
CC(C=CC=C(C)C=CC1=C(C)CCCC1(C)C)=CC=CC=C(C)C=CC=C(C)C=CC1=C(C)CCCC1(C)C,97.3%,–
C[C@H]1[C@H](O)O[C@@H]2O[C@@]3(C)CC[C@@H]4[C@H](C)CC[C@@H]1[C@@]24OO3,–,2960 nM (active)
COc1ccc(-c2cc(=O)c3c(O)cc(O[C@@H]4O[C@H](CO[C@@H]5O[C@@H](C)[C@H](O)[C@@H](O)[C@@H]5O)[C@@H](O)[C@H](O)[C@@H]4O)cc3o2)cc1O,110%,–
Nc1nc(=O)n([C@H]2CSC(CO)O2)cc1F (stereo not given in full),103%,–

# Assay: Quantitative highthroughput screen to assess conditional lethalithy of SEM cells grown in Human Plasma-Like Medium with dialyzed fetal bovine serum (HPLM+ds) (AID 1963882)
# Conditions: SEM B-ALL cells in HPLM+ds, CellTiter-Glo viability, 48 h; series mostly up to 45.8 µM; viability: at the top concentration
# How it was run: as §1
Structure (SMILES),Potency,viability
NS(=O)(=O)OC[C@@H]1C[C@@H](n2ccc3c(N[C@H]4CCc5ccccc54)ncnc32)C[C@H]1O,1480 nM (active),–
CCC(=O)N[C@H]1CC[C@H](C(=O)N(C)c2ccc(-c3nc4ccccc4o3)cc2)C1,–,95.2%
CC(C)(C)OC(=O)N[C@H]1CCCCCC=C[C@@H]2C[C@@]2(C(=O)NS(=O)(=O)C2CC2)NC(=O)[C@@H]2C[C@@H](OC(=O)N3Cc4cccc(F)c4C3)CN2C1=O,–,88.1%
CC(C)CN(C[C@@H](O)[C@H](Cc1ccccc1)NC(=O)O[C@H]1CO[C@H]2OCC[C@H]21)S(=O)(=O)c1ccc(N)cc1,3720 nM (active),–
Cc1nc(NC(=O)N2CCC[C@@H]2C(N)=O)sc1-c1ccnc(C(C)(C)C(F)(F)F)c1,1480 nM (active),–
CC(C)(C)NC(=O)[C@H]1CN(Cc2cccnc2)CCN1C[C@@H](O)C[C@@H](Cc1ccccc1)C(=O)N[C@H]1c2ccccc2C[C@H]1O,–,75.5%
Cc1c(Cn2c(C)nc3c(C(=O)O)cc(N4CCOCC4)cc32)cccc1C(F)(F)F,–,96%
C=CC1=C(C(=O)O)N2C(=O)[C@@H](NC(=O)C(=NO)c3csc(N)n3)[C@H]2SC1,–,102%
C[C@]12CCC(=O)C=C1CC[C@@H]1[C@H]2[C@@H](O)C[C@@]2(C)[C@H]1CC[C@]2(O)C(=O)CO,–,86.6%
CC1(C)OC2CC3C4CC(F)C5=CC(=O)C=CC5(C)C4C(O)CC3(C)[C@]2(C(=O)CO)O1 (stereo not given in full),2350 nM (active),–
O=C1Nc2ccc(I)cc2C1=Cc1cc(Br)c(O)c(Br)c1,–,81.7%
COC1=C2C[C@@H](C)C[C@H](OC)[C@@H](O)[C@@H](C)C=C(C)[C@H](OC(N)=O)[C@@H](OC)C=CC=C(C)C(=O)NC(=CC1=O)C2=O,8330 nM (active),–
Cc1cc(CS(=O)(=O)c2ccccc2)cc(OCc2ccc(CN3CCC[C@H]3CO)cc2)c1,590 nM (active),–
C=CCNC1=C2C[C@@H](C)C[C@H](OC)[C@@H](O)[C@@H](C)C=C(C)[C@H](OC(N)=O)[C@@H](OC)C=CC=C(C)C(=O)NC(=CC1=O)C2=O,526 nM (active),–
CNC(=O)[C@H](CC1=CN=C2C=CCC=C12)NC(=O)[C@@H](CC(=O)NO)CC(C)C,–,89.7%
NC(=O)c1cccc(N)c1,–,102%

Structure (SMILES),Potency,viability
O=C(C=Cc1ccc(/C=C/C(=O)Nc2ccc(C3=NCCN3)cc2)cc1)Nc1ccc(C2=NCCN2)cc1,–,99.9%
CC(=O)[C@]1(O)Cc2c(O)c3c(c(O)c2[C@@H](O[C@H]2C[C@H](N)[C@@H](O)[C@H](C)O2)C1)C(=O)c1ccccc1C3=O,1050 nM (active),–
COc1ccc2ccc(=O)oc2c1CC=C(C)C,–,70.9%
COc1ccc(C(C)=O)c(O)c1,–,99.2%
Cn1cc(-c2ccc3nnc(C(F)(F)c4ccc5ncccc5c4)n3n2)cn1,–,92.9%
Fc1ccc(C(c2ccc(F)cc2)N2CCN(CC=Cc3ccccc3)CC2)cc1,–,90.7%
N#CC(=C(O)c1ccc(Cl)cc1Cl)c1nc2cc(Cl)ccc2c(=O)[nH]1,–,110%
CC(C)c1nn(-c2c(Cl)cccc2Cl)c2nc(Cc3ccc(OCCO)cc3)[nH]c(=O)c12,105 nM (active),–
NC(=O)c1nnn(Cc2cc(Cl)c(C(=O)c3ccc(Cl)cc3)c(Cl)c2)c1N,–,85.9%
C=C1C[C@@]2(O)O[C@@]3(C[C@H]2C(C)C)[C@H](C)CC[C@H]13,–,85.3%
CC(C=CC=C(C)C=CC1=C(C)CCCC1(C)C)=CC=CC=C(C)C=CC=C(C)C=CC1=C(C)CCCC1(C)C,–,102%
N#CC(=C1Nc2ccccc2S1)c1ccnc(OCc2ccc(CN3CCOCC3)cc2)n1,–,87.3%
C[C@H]1[C@H](O)O[C@@H]2O[C@@]3(C)CC[C@@H]4[C@H](C)CC[C@@H]1[C@@]24OO3,4180 nM (active),–
COc1ccc(-c2cc(=O)c3c(O)cc(O[C@@H]4O[C@H](CO[C@@H]5O[C@@H](C)[C@H](O)[C@@H](O)[C@@H]5O)[C@@H](O)[C@H](O)[C@@H]4O)cc3o2)cc1O,–,95.7%
COc1ccc2cc1Oc1ccc(cc1)C[C@H]1c3cc(c(OC)cc3CCN1C)Oc1c(OC)c(OC)cc3c1[C@H](C2)N(C)CC3,–,97.7%
